Source: the supplement of paper PMC11732987, “Enantioselective OTUD7B fragment discovery through chemoproteomics screening and high-throughput optimisation” (Communications Chemistry, 2025)

Key:
Assay in all cases: log2 ratio of Biotin-Ahx-Ub-VS probe labelling (fragment/DMSO); higher = less target engagement (more negative = stronger competition), active = hit call of the paper (q ≤ 0.05, log2 ratio ≤ -1)
Conditions in all cases: compound concentration: 200 uM; treatment time: 3 h
[1] = target: T1, ALG13 (UniProt Q9NP73)
T1 sequence (whole entry): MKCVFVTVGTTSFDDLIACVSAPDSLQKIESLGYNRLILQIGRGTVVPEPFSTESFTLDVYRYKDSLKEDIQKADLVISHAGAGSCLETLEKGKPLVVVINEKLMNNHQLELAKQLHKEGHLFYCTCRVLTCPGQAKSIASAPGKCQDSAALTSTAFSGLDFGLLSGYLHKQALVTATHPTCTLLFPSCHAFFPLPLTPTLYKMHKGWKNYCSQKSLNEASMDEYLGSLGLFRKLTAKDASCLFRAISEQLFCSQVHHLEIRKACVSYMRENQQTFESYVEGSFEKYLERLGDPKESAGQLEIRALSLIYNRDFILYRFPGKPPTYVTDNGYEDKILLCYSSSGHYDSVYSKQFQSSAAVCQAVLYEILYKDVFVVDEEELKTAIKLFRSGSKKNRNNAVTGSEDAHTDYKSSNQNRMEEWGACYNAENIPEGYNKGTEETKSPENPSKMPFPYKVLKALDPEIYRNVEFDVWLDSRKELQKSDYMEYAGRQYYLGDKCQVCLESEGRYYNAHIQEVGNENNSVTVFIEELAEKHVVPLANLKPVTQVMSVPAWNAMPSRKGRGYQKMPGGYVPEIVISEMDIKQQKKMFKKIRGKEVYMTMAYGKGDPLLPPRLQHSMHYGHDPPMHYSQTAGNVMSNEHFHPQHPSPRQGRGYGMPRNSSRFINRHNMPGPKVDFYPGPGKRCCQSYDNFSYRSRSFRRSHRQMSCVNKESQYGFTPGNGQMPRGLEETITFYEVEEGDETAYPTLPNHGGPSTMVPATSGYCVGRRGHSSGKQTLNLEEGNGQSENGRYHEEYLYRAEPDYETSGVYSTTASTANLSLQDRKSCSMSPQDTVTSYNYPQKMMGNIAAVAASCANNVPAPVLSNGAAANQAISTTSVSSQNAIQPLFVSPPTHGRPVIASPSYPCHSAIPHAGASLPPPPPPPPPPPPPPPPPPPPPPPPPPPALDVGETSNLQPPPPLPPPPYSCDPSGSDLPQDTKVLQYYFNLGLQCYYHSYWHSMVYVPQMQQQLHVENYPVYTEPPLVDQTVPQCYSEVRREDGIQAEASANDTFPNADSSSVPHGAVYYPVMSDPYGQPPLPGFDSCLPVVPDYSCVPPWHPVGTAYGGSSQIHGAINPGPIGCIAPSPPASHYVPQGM
Summary of the method: (§1)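 HEK293T lysate (495 µg per sample, in Tris/CHAPS/IGEPAL buffer with protease inhibitors) was exposed in triplicate for 3 h to fragment at 200 µM or to vehicle, then to Biotin-Ahx-Ub-VS at 0.5 µM final for 1 h. Labelled DUBs were enriched on NeutrAvidin, digested with LysC and trypsin, and analysed by diaPASEF LC-MS/MS. Spectronaut label-free quantities were normalised to the global median, and values are average log2 ratios of fragment over vehicle from an unpaired t-test. Only proteins with ≥2 unique peptides were used.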

[2] = target: ATXN3 (UniProt P54252)
Summary of the method: as §1

[3] = target: T2, BAP1 (UniProt Q92560)
T2 sequence (whole entry): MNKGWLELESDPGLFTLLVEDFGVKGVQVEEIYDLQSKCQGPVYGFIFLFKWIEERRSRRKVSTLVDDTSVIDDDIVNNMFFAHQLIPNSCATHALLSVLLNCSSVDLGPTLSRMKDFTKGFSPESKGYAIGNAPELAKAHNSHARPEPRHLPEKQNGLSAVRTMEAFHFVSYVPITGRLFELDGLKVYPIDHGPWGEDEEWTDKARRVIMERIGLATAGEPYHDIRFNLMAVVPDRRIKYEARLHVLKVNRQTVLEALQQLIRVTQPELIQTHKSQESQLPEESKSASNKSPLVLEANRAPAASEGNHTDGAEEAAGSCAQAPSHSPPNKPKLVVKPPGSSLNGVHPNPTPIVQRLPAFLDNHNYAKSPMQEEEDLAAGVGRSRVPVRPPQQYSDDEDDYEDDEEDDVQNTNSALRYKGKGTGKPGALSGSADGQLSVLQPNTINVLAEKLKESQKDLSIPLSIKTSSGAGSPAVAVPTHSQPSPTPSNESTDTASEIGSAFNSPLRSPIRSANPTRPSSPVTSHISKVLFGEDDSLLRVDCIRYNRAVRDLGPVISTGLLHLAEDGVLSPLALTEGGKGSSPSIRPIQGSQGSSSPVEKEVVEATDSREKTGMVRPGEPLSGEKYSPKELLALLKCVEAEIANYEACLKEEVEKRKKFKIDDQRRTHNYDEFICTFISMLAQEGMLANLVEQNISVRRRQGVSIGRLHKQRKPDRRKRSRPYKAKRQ
Summary of the method: as §1

[4] = target: EIF3F (UniProt O00303)
Summary of the method: as §1

[5] = target: EIF3H (UniProt O15372)
Summary of the method: as §1

[6] = target: T3, FAM105A (UniProt Q9NUU6)
T3 sequence (whole entry): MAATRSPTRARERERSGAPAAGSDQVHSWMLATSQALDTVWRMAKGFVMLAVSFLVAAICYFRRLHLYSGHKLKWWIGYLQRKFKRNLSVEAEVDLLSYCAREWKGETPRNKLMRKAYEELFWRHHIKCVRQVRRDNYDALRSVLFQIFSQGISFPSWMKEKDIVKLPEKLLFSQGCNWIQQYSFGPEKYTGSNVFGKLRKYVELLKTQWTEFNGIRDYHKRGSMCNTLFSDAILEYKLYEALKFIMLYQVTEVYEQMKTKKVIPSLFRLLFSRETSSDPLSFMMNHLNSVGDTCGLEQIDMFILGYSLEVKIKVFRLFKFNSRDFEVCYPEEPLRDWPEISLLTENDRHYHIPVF
Summary of the method: as §1

[7] = target: OTUB1 (UniProt Q96FW1)
Summary of the method: as §1

[8] = target: T4, OTUD4 (UniProt Q01804)
T4 sequence (whole entry): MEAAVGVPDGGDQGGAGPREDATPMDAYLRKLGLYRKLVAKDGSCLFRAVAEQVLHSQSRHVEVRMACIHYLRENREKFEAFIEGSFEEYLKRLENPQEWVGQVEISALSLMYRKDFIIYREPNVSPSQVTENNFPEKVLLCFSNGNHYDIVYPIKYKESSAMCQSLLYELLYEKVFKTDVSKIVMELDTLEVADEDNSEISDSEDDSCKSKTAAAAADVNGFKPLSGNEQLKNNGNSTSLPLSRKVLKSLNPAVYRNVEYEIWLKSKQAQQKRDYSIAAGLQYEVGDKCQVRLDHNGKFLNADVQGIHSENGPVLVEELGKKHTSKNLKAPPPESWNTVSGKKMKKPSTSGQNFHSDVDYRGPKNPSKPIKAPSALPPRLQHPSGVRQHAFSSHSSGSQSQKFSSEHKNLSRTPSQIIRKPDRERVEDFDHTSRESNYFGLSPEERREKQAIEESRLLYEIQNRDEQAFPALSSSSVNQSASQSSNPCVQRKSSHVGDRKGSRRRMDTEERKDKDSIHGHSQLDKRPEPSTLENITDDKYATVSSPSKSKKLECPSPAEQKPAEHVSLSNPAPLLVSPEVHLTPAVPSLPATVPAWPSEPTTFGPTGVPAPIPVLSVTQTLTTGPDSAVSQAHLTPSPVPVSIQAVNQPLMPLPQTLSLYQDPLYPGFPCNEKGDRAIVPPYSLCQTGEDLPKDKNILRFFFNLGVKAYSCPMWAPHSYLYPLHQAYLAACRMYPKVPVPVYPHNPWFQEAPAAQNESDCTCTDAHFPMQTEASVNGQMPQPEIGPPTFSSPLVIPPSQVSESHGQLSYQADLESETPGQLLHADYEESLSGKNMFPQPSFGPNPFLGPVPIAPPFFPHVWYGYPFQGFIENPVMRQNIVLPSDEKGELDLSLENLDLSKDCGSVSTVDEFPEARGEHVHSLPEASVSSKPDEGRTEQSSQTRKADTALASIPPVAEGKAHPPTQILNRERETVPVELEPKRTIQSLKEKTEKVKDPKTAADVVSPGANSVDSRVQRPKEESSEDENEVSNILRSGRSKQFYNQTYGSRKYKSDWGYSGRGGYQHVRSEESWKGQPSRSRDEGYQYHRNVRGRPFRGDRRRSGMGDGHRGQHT
Summary of the method: as §1

[9] = target: T5, OTUD5 (UniProt Q96G74)
T5 sequence (whole entry): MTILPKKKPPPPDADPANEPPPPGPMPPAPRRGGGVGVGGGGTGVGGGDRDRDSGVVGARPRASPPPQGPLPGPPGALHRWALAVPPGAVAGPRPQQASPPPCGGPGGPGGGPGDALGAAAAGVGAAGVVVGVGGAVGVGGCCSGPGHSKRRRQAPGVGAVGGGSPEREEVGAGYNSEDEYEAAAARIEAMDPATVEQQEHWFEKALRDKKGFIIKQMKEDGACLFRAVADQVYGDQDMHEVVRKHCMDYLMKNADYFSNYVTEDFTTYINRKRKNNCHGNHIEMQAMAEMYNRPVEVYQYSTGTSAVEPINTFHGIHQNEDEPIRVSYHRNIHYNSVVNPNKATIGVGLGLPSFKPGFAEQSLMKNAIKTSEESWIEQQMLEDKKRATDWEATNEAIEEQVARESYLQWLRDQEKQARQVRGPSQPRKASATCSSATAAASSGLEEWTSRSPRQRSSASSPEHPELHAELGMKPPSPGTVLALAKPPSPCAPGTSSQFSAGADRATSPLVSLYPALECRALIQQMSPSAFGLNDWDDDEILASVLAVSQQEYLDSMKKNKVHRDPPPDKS
Summary of the method: as §1

Measured: log2 ratio of Biotin-Ahx-Ub-VS probe labelling

Chain of EIF3H (O15372 whole entry): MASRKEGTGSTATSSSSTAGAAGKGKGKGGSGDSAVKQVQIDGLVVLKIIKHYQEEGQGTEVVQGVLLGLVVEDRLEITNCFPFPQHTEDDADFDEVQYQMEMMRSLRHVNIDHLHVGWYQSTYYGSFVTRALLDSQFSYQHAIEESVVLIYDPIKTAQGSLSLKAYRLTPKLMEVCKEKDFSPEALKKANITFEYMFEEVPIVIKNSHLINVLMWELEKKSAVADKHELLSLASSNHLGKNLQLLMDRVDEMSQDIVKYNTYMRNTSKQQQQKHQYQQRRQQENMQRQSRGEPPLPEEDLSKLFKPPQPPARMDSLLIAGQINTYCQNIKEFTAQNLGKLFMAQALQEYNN
Chain of OTUB1 (Q96FW1 whole entry): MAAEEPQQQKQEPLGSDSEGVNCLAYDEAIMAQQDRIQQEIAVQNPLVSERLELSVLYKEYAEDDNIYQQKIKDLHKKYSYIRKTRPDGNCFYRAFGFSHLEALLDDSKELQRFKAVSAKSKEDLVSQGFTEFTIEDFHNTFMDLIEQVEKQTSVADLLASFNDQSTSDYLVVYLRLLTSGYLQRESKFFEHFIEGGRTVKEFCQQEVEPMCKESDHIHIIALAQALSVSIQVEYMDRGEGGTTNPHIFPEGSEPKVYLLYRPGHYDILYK
Chain of ATXN3 (P54252 whole entry): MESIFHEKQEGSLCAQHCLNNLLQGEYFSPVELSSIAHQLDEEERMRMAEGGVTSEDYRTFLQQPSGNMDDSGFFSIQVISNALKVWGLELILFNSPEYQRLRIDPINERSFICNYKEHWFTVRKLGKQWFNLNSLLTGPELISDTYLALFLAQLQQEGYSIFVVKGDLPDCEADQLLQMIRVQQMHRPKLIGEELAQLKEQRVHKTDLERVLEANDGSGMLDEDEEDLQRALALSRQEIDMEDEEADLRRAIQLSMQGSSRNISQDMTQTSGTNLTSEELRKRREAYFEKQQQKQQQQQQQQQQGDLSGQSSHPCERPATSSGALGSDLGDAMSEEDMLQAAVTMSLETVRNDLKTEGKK
Chain of EIF3F (O00303 whole entry): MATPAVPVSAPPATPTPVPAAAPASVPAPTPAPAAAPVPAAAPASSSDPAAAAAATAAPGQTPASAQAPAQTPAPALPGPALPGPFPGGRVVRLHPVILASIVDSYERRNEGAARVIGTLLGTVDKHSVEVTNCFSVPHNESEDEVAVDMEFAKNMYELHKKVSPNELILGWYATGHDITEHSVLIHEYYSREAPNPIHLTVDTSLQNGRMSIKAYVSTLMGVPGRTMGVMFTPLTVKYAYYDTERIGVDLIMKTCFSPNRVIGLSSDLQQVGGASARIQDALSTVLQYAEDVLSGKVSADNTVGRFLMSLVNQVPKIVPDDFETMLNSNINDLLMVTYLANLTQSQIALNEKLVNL

O=C(CCl)NC1CCCCNC1=O (centres undefined)
inactive: [1] -0.0613 | [2] -0.417 | [3] -0.683 | [4] -0.598 | [5] 0.103 | [6] 0.229 | [7] -0.231 | [8] -0.342 | [9] -0.397
